Among the data in PubChem BioAssay AID1508601 (ICCB-Longwood Screening Facility, Harvard Medical School, 2020) are nuclei count, normalised and p53-positive nuclei, normalised values, retold here.

Hit rate of the full screen: of about 5,700 compounds, about 85 (1%) were called active. Rule as the data show it: active = p53-positive nuclei above about 36% (passing the limit was not always enough); inactive = the rest. For the sample, actives were picked, then their nearest neighbours and some compounds at random.

Assay [1] in a line: p53 stabilisation in HPV-positive human cells, imaging, p53-positive nuclei imaging, 24 h, 48 h (AID 1508601). The following applies: 24/48 h.
Assay [2] deals with Cellular tumor antigen p53 (Homo sapiens) (UniProt P04637). The description is as above. The following applies: 24/48 h, stronger effect = higher value.
Chain of Cellular tumor antigen p53 (Homo sapiens) (P04637 whole entry, looked up): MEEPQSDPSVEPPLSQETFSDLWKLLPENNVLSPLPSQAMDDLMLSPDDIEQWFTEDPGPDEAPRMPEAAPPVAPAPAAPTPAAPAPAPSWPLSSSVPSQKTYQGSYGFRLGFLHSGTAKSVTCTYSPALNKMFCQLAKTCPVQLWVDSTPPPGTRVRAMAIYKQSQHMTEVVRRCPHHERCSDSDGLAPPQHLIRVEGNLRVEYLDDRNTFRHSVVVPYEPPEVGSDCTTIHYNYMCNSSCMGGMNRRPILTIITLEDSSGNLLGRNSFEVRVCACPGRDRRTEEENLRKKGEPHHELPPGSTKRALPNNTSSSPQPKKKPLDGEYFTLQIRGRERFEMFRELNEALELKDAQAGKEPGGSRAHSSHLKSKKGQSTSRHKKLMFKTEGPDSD
Setting [3] is: measured here: cell number at 24 h, concentration not given here.
The mark [4] stands for this setting: measured here: cell number at 48 h, concentration not given here.
The mark [5] stands for this setting: measured here: p53 positive nuclei at 24 h, concentration not given here.
Setting [6] is: measured here: cell number at 24 h, Library stock concentration: 3.33 mM.
The mark [7] stands for this setting: measured here: cell number at 48 h, Library stock concentration: 3.33 mM.
Where [8] appears, read: Library stock concentration: 3.33 mM.
[9] abbreviates: measured here: p53 positive nuclei at 24 h, Library stock concentration: 3.33 mM.
[10] abbreviates: measured here: cell number at 24 h, Library stock concentration: 10 mM.
Where [11] appears, read: measured here: cell number at 48 h, Library stock concentration: 10 mM.
Where [12] appears, read: Library stock concentration: 10 mM.
[13] abbreviates: measured here: p53 positive nuclei at 24 h, Library stock concentration: 10 mM.
The mark [14] stands for this setting: measured here: cell number at 24 h, Library stock concentration: 80 uM.
[15] abbreviates: measured here: cell number at 24 h, Library stock concentration: 400 uM.
Where [16] appears, read: measured here: cell number at 24 h, Library stock concentration: 2 mM.
The mark [17] stands for this setting: measured here: cell number at 48 h, Library stock concentration: 80 uM.
The mark [18] stands for this setting: measured here: cell number at 48 h, Library stock concentration: 400 uM.
The mark [19] stands for this setting: measured here: cell number at 48 h, Library stock concentration: 2 mM.
Where [20] appears, read: Library stock concentration: 80 uM.
[21] abbreviates: Library stock concentration: 400 uM.
The mark [22] stands for this setting: Library stock concentration: 2 mM.
Where [23] appears, read: measured here: p53 positive nuclei at 24 h, Library stock concentration: 80 uM.
Setting [24] is: measured here: p53 positive nuclei at 24 h, Library stock concentration: 400 uM.
Where [25] appears, read: measured here: p53 positive nuclei at 24 h, Library stock concentration: 2 mM.

As to `CC(C)[C@H](C(=O)Nc1ccc(C(=O)NO)cc1)c1ccccc1`, the nuclei count, normalised was 80% in assay [1] (setting [3]) and 65.6% in assay [1] (setting [4]). Further, the p53-positive nuclei, normalised in assay [2] (concentration not given here) is 9.18% (inactive); in assay [2] (setting [5]), 17.4%.

`CC(=O)Nc1ccc(C(=O)Nc2ccccc2N)cc1`: the figures for the nuclei count, normalised in assay [1] (setting [6]) and in assay [1] (setting [7]) were 92.6% and 89.8%, respectively. Besides, the p53-positive nuclei, normalised was 0.127% (inactive) in assay [2] (setting [8]) and -0.311% in assay [2] (setting [9]).

As to `CC(C)C(C(=O)Nc1ccc(C(=O)NO)cc1)c1ccccc1` (centres undefined), the values for the nuclei count, normalised in assay [1] (setting [6]) and in assay [1] (setting [7]) were 45.5% and 32%, respectively. The values for the p53-positive nuclei, normalised in assay [2] (setting [8]) and in assay [2] (setting [9]) were 48.1% (active) and 50.4%, respectively.

As to `COc1ccc(F)cc1-c1cnn(CC(=O)Nc2cc(C)nn2C)c1`, the nuclei count, normalised in assay [1] (setting [3]) was found to be 95.8%; in assay [1] (setting [4]), 92.9%. Also, the p53-positive nuclei, normalised in assay [2] (concentration not given here) was 0.158% (inactive); in assay [2] (setting [5]) it was -0.0647%.

As for `CCCCC/C=C/C/C=C/CCCCCCCC(=O)O`, the nuclei count, normalised in assay [1] (setting [3]) and in assay [1] (setting [4]) was 108% in each case. The p53-positive nuclei, normalised in assay [2] (concentration not given here) was -0.00219% (inactive); in assay [2] (setting [5]) it was -0.0851%.

On to `Cc1cc(OCc2nnc(SC3CCCC3)n2-c2cccnc2)ccc1-c1ccc(S(C)(=O)=O)cc1`, for which the nuclei count, normalised turned out to be 107% in assay [1] (measured here: cell number at 24 h, Library stock concentration: 46 uM); 112% in assay [1] (measured here: cell number at 24 h, Library stock concentration: 278 uM); 74.2% in assay [1] (measured here: cell number at 24 h, Library stock concentration: 1.67 mM); 78.3% in assay [1] (setting [6]); 53.9% in assay [1] (setting [10]); 114% in assay [1] (measured here: cell number at 48 h, Library stock concentration: 46 uM). The nuclei count, normalised in assay [1] (measured here: cell number at 48 h, Library stock concentration: 278 uM) worked out at 110%; in assay [1] (measured here: cell number at 48 h, Library stock concentration: 1.67 mM) it was 69.2%; in assay [1] (setting [7]), 66.8%; in assay [1] (setting [11]) it was 36.2%. Also, the p53-positive nuclei, normalised in assay [2] (Library stock concentration: 46 uM) was -0.268% (inactive); in assay [2] (Library stock concentration: 278 uM), -0.012% (inactive); in assay [2] (Library stock concentration: 1.67 mM), 2.41% (inactive); in assay [2] (setting [8]) it was 3.08% (inactive); in assay [2] (setting [12]), 57.1% (active); in assay [2] (measured here: p53 positive nuclei at 24 h, Library stock concentration: 46 uM), -0.152%. In addition, the p53-positive nuclei, normalised in assay [2] (measured here: p53 positive nuclei at 24 h, Library stock concentration: 278 uM) is -0.153%; in assay [2] (measured here: p53 positive nuclei at 24 h, Library stock concentration: 1.67 mM) it was 1.05%; in assay [2] (setting [9]), 0.345%; in assay [2] (setting [13]) it was 46.4%.

For `CC(NC(=O)c1cc(Cl)ccc1Oc1ccc(F)cc1)c1ccc(C(=O)O)cc1` (centres undefined), the nuclei count, normalised is 115% in assay [1] (setting [14]); 119% in assay [1] (setting [15]); 117% in assay [1] (setting [16]); 107% in assay [1] (setting [10]); 117% in assay [1] (setting [17]); 115% in assay [1] (setting [18]). The nuclei count, normalised was 114% in assay [1] (setting [19]) and 108% in assay [1] (setting [11]). Moreover, the p53-positive nuclei, normalised was 0.0152% (inactive) in assay [2] (setting [20]); -0.136% (inactive) in assay [2] (setting [21]); -0.0948% (inactive) in assay [2] (setting [22]); -0.00827% (inactive) in assay [2] (setting [12]); -0.00172% in assay [2] (setting [23]); -0.0227% in assay [2] (setting [24]). The p53-positive nuclei, normalised was -0.0802% in assay [2] (setting [25]) and -0.136% in assay [2] (setting [13]).

As to `O=C1OC[C@@H](Cc2cccc(O)c2)[C@@H]1Cc1cccc(O)c1`, the values for the nuclei count, normalised in assay [1] (setting [3]) and in assay [1] (setting [4]) were 111% and 114%, respectively. Moreover, the values for the p53-positive nuclei, normalised in assay [2] (concentration not given here) and in assay [2] (setting [5]) were -0.147% (inactive) and -0.118%, respectively.

`COC1C[C@H]2CCC(C)[C@@](O)(O2)C(=O)C(=O)N2CCCC[C@H]2C(=O)OC(C(C)CC2CCC(OP(C)(C)=O)C(OC)C2)CC(=O)C(C)C=C(C)C(O)C(OC)C(=O)C(C)CC(C)C=CC=CC=C1C` (some centres undefined): the figures for the nuclei count, normalised in assay [1] (setting [6]) and in assay [1] (setting [7]) were 108% and 105%, respectively. Further, the p53-positive nuclei, normalised in assay [2] (setting [8]) was -0.656% (inactive); in assay [2] (setting [9]), -0.202%.

With `Cc1c(CN2CCN(C(=O)C(C)O)CC2)sc2c(N3CCOCC3)nc(-c3cnc(N)nc3)nc12` (centres undefined), the nuclei count, normalised is 107% in assay [1] (setting [14]); 110% in assay [1] (setting [15]); 89.3% in assay [1] (setting [16]); 82.6% in assay [1] (setting [6]); 84.4% in assay [1] (setting [10]); 113% in assay [1] (setting [17]). Besides, the nuclei count, normalised in assay [1] (setting [18]) was 112%; in assay [1] (setting [19]) it was 89%; in assay [1] (setting [7]), 84%; in assay [1] (setting [11]), 88.2%. The p53-positive nuclei, normalised in assay [2] (setting [20]) was 0.00265% (inactive); in assay [2] (setting [21]), -0.106% (inactive); in assay [2] (setting [22]) it was -0.151% (inactive); in assay [2] (setting [8]), -0.349% (inactive); in assay [2] (setting [12]) it was -0.157% (inactive); in assay [2] (setting [23]) it was 0.036%. For the same molecule, the p53-positive nuclei, normalised in assay [2] (setting [24]) was -0.106%; in assay [2] (setting [25]), -0.151%; in assay [2] (setting [9]) it was -0.356%; in assay [2] (setting [13]), -0.0302%.
